The supplement of paper PMC7411054
Where a name gives a salt, the structure may show the parent alone.

Experiments:
Settings in all cases: treatment time: 24 h
[1] = tested on: A549-GM130-SQSTM1; experiment: lowest phenotypically active concentration; higher = less potent
In short: (§1)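 The reporter lines, fifteen in total and built by gene editing in A549, HepG2 and WPMY1 cells, used BFP for segmentation alongside GFP and RFP/FusionRed markers. Each was treated at 0.3, 1, 3 or 9 µM for 24 h in four wells and then imaged live, with live-cell features normalised to solvent control wells. Deviation meant ≥3 of 4 wells beyond the 95th percentile of control Euclidean distances; reproducibility meant a median replicate Pearson correlation above the 95th percentile of non-replicates. Only conditions meeting both were scored as phenotypically active.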

[2] = tested on: A549-ACTB-RAB5A; experiment: phenotypically active (imaging signature differs from DMSO and reproducible) at any of 0.3-9 uM (binary (1 = active, 0 = inactive)); higher = active
In short: as §1

[3] = tested on: A549-CANX-COX4; experiment: as above
In short: as §1

[4] = tested on: A549-GM130-SQSTM1; experiment: as above
In short: as §1

[5] = tested on: A549-TP53BP1-CLTA; experiment: as above
In short: as §1

[6] = tested on: A549-TUBA1B-RELA; experiment: as above
In short: as §1

[7] = tested on: HepG2-ACTB-RAB5A; experiment: as above
In short: as §1

[8] = tested on: HepG2-CANX-COX4; experiment: as above
In short: as §1

[9] = tested on: HepG2-GM130-SQSTM1; experiment: as above
In short: as §1

[10] = tested on: HepG2-TP53BP1-CLTA; experiment: as above
In short: as §1

[11] = tested on: HepG2-TUBA1B-RELA; experiment: as above
In short: as §1

[12] = tested on: WPMY1-ACTB-RAB5A; experiment: as above
In short: as §1

[13] = tested on: WPMY1-CANX-COX4; experiment: as above
In short: as §1

[14] = tested on: WPMY1-GM130-SQSTM1; experiment: as above
In short: as §1

[15] = tested on: WPMY1-TP53BP1-CLTA; experiment: as above
In short: as §1

[16] = tested on: WPMY1-TUBA1B-RELA; experiment: as above
In short: as §1

[17] = tested on: HepG2-ACTB-RAB5A; experiment: lowest phenotypically active concentration; higher = less potent
In short: as §1

[18] = tested on: WPMY1-GM130-SQSTM1; experiment: as above
In short: as §1

[19] = tested on: A549-ACTB-RAB5A; experiment: as above
In short: as §1

[20] = tested on: WPMY1-CANX-COX4; experiment: as above
In short: as §1

O=S(=O)(c1ccccc1)N(CC(F)(F)F)c1ccc(C(O)(C(F)(F)F)C(F)(F)F)cc1
active: phenotypically active [4] 1
9 µM: lowest phenotypically active concentration [1]
inactive: phenotypically active [2] 0 | phenotypically active [3] 0 | phenotypically active [5] 0 | phenotypically active [6] 0 | phenotypically active [7] 0 | phenotypically active [8] 0 | phenotypically active [9] 0 | phenotypically active [10] 0 | phenotypically active [11] 0 | phenotypically active [12] 0 | phenotypically active [13] 0 | phenotypically active [14] 0 | phenotypically active [15] 0 | phenotypically active [16] 0

N=C(N)NC(=N)NCCc1ccccc1 [phenformin]
active: phenotypically active [3] 1 | phenotypically active [4] 1
9 µM: lowest phenotypically active concentration [1]
inactive: phenotypically active [2] 0 | phenotypically active [5] 0 | phenotypically active [6] 0 | phenotypically active [7] 0 | phenotypically active [8] 0 | phenotypically active [9] 0 | phenotypically active [10] 0 | phenotypically active [11] 0 | phenotypically active [12] 0 | phenotypically active [13] 0 | phenotypically active [14] 0 | phenotypically active [15] 0 | phenotypically active [16] 0

Cc1cccc(C)c1OCC(C)N (configuration not stated) [mexiletine]
≤ 0.3 µM: lowest phenotypically active concentration [17] | lowest phenotypically active concentration [18]
inactive: phenotypically active [2] 0 | phenotypically active [4] 0 | phenotypically active [6] 0 | phenotypically active [8] 0 | phenotypically active [9] 0 | phenotypically active [10] 0 | phenotypically active [11] 0 | phenotypically active [12] 0 | phenotypically active [13] 0 | phenotypically active [15] 0 | phenotypically active [16] 0
active: phenotypically active [3] 1 | phenotypically active [5] 1 | phenotypically active [7] 1 | phenotypically active [14] 1

CC(C)(C)c1ccc(S(=O)(=O)/C=C/C#N)cc1
inactive: phenotypically active [3] 0 | phenotypically active [4] 0 | phenotypically active [5] 0 | phenotypically active [6] 0 | phenotypically active [7] 0 | phenotypically active [8] 0 | phenotypically active [10] 0 | phenotypically active [12] 0 | phenotypically active [16] 0
active: phenotypically active [2] 1 | phenotypically active [9] 1 | phenotypically active [11] 1 | phenotypically active [13] 1 | phenotypically active [14] 1 | phenotypically active [15] 1
9 µM: lowest phenotypically active concentration [19] | lowest phenotypically active concentration [20] | lowest phenotypically active concentration [18]

O=c1c(-c2ccc(O)cc2)coc2cc(O)cc(O)c12 [Genistein]
active: phenotypically active [4] 1 | phenotypically active [5] 1 | phenotypically active [6] 1 | phenotypically active [12] 1 | phenotypically active [13] 1 | phenotypically active [15] 1 | phenotypically active [16] 1
inactive: phenotypically active [2] 0 | phenotypically active [3] 0 | phenotypically active [7] 0 | phenotypically active [8] 0 | phenotypically active [9] 0 | phenotypically active [10] 0 | phenotypically active [11] 0 | phenotypically active [14] 0
9 µM: lowest phenotypically active concentration [1] | lowest phenotypically active concentration [20]

CC(C)(C)c1cc(/C=C(\C#N)C(N)=S)cc(C(C)(C)C)c1O
9 µM: lowest phenotypically active concentration [17] | lowest phenotypically active concentration [18]
inactive: phenotypically active [2] 0 | phenotypically active [6] 0 | phenotypically active [12] 0 | phenotypically active [13] 0 | phenotypically active [16] 0
3 µM: lowest phenotypically active concentration [1]
active: phenotypically active [3] 1 | phenotypically active [4] 1 | phenotypically active [5] 1 | phenotypically active [7] 1 | phenotypically active [8] 1 | phenotypically active [9] 1 | phenotypically active [10] 1 | phenotypically active [11] 1 | phenotypically active [14] 1 | phenotypically active [15] 1

C[C@H](NC(=O)[C@@H](O)c1cc(F)cc(F)c1)C(=O)N[C@@H]1C(=O)N(C)c2ccccc2-c2ccccc21
inactive: phenotypically active [2] 0 | phenotypically active [3] 0 | phenotypically active [4] 0 | phenotypically active [5] 0 | phenotypically active [6] 0 | phenotypically active [7] 0 | phenotypically active [9] 0 | phenotypically active [10] 0 | phenotypically active [11] 0 | phenotypically active [15] 0 | phenotypically active [16] 0
active: phenotypically active [8] 1 | phenotypically active [12] 1 | phenotypically active [13] 1 | phenotypically active [14] 1
1 µM: lowest phenotypically active concentration [20]
3 µM: lowest phenotypically active concentration [18]

C[C@@H]1CN(Cc2ccc(F)cc2)[C@@H](C)CN1C(=O)c1cc2c(C(=O)C(=O)N(C)C)cn(C)c2cc1Cl [SCIO 469 hydrochloride]
inactive: phenotypically active [2] 0 | phenotypically active [3] 0 | phenotypically active [4] 0 | phenotypically active [5] 0 | phenotypically active [6] 0 | phenotypically active [9] 0 | phenotypically active [14] 0 | phenotypically active [15] 0 | phenotypically active [16] 0
3 µM: lowest phenotypically active concentration [20]
active: phenotypically active [7] 1 | phenotypically active [8] 1 | phenotypically active [10] 1 | phenotypically active [11] 1 | phenotypically active [12] 1 | phenotypically active [13] 1
9 µM: lowest phenotypically active concentration [17]

O=c1cc(N2CCOCC2)oc2c1ccc1ccccc12
inactive: phenotypically active [2] 0 | phenotypically active [3] 0 | phenotypically active [5] 0 | phenotypically active [6] 0 | phenotypically active [7] 0 | phenotypically active [8] 0 | phenotypically active [9] 0 | phenotypically active [10] 0 | phenotypically active [11] 0 | phenotypically active [12] 0 | phenotypically active [13] 0 | phenotypically active [14] 0 | phenotypically active [15] 0
active: phenotypically active [4] 1 | phenotypically active [16] 1
3 µM: lowest phenotypically active concentration [1]
